# Measurements reported in PubChem BioAssay.
# “And” between values parts separate entries of the source, which are not always exact repeats. Identical values can stand only once. Where a structure was tested more than once in an assay, its records may differ in their call. The source made the active and inactive calls. Unless noted, how the calls were made is not given here.
# Tests used:
# [1] = biological target: 6-phosphogluconate dehydrogenase, decarboxylating (Homo sapiens) (UniProt P52209); test: 6PGD enzyme inhibitors, primary screen, biochemical, human, recombinant enzyme, NADPH absorbance (AID 1159550;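 active means at least 20% inhibition of 6-phosphogluconate dehydrogenase activity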); conditions: recombinant 6PGD, NADPH absorbance 341 nm; at 10 µM; stronger effect = higher value
# 6-phosphogluconate dehydrogenase, decarboxylating (Homo sapiens), sequence (P52209 whole entry, looked up): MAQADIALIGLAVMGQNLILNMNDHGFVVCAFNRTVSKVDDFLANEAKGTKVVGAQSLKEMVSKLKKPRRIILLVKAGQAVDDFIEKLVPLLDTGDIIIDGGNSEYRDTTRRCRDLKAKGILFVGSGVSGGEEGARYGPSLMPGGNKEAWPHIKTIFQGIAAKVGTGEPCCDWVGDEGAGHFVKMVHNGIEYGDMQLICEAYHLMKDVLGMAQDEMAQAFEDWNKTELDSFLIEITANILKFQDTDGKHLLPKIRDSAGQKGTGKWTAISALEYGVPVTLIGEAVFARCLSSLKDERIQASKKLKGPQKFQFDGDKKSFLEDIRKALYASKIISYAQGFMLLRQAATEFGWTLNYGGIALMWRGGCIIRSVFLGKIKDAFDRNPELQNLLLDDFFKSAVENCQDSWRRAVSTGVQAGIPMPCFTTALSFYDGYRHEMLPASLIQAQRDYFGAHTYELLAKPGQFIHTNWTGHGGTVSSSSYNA
# [2] = polyglutamine-triggered caspase-3 activation inhibitors, cell-based (AID 1583); conditions: polyglutamine-induced caspase-3 activation, cell assay; stronger effect = higher value;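 tested at 10 µM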
# [3] = suppressors of polyQ aggregation in yeast, 75Q-TubU reporter (AID 1593); conditions: Yeast 75Q polyglutamine aggregation reporter
# [4] = inhibitors of mitochondrial cytochrome c release, biochemical, purified mitochondria (AID 1603); conditions: stronger effect = lower value;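 further: mouse liver mitochondria challenged with calcium chloride; signal normalized to the plate average as 100%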
# [5] = hESC survival regulators, cell-based (AID 493140); conditions: human embryonic stem cell survival screen; stronger effect = higher value;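 further: cells exposed to compounds for four days before counting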
# [6] = differential killing of epithelial or mesenchymal cells, primary screen, imaging, PC-3E GFP, TEM4-18 mCherry, co-culture (AID 1345086;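 active means compounds killing one labelled cell type while sparing the other, by normalised counts and ratio limits, not self-fluorescent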;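 on all read-outs here: cells exposed to compound for 72 h before imaging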;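 on red/green cell ratio (normalised): normalised mesenchymal count divided by normalised epithelial count so high means epithelial killing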); conditions: imaging cell counts, at 1 µM; for red/green cell ratio (normalised): actives lie on both sides
# [7] = system: Aerobactin synthetase IucA (Klebsiella pneumoniae hvKP1); test: Biochemical IucA enzyme inhibition primary screen of the Spectrum library (AID 1346200); conditions: malachite green pyrophosphate, A620, at 8 µM, stronger effect = lower value;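 further: 100% = wells without compound and 0% = wells lacking enzyme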
# [8] = survival rescue of mitochondrial mutant cells in low glucose, primary screen, MELAS cybrids, Rieske KO mouse fibroblasts, CellTiter-Glo (AID 1508586;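 active means mean z-score across replicates of 1.96 or higher in either the MELAS or the Rieske mutant cell line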;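 further: z relative to plate mean and SD of compound and empty wells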)
# [9] = biological target: NAD(+) hydrolase SARM1 (Homo sapiens) (UniProt Q6SZW1); test: SARM1 TIR NADase inhibitors, cell lysate, NAD-Glo luminescence (AID 1508614;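 active means compound whose remaining NAD level is above about 45 nM, limit read from the data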); conditions: SAM-TIR HEK293T lysate NADase, at 1 µM, stronger effect = higher value
# NAD(+) hydrolase SARM1 (Homo sapiens), sequence (Q6SZW1 whole entry, looked up, the tested form may be a part): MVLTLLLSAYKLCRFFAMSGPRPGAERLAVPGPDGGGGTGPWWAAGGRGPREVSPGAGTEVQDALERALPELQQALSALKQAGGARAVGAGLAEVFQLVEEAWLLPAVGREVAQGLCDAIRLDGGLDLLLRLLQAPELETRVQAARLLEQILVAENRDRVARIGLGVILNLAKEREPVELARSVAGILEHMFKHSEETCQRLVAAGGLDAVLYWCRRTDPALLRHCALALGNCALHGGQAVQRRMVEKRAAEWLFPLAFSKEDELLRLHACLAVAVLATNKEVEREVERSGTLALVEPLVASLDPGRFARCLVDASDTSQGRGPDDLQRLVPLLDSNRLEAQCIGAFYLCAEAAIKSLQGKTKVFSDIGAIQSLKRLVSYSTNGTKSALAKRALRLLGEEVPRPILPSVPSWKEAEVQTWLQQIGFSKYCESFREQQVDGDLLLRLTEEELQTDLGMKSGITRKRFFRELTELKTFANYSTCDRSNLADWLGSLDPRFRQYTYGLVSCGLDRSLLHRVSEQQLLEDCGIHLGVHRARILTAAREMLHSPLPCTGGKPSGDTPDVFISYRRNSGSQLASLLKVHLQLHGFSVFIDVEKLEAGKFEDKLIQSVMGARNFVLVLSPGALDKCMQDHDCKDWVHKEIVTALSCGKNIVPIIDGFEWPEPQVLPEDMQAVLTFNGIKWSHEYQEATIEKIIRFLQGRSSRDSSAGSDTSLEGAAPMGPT
# [10] = biological target: Mitogen-activated protein kinase 7 (Homo sapiens) (UniProt Q13164); test: ERK5 transactivation activators in reporter cells, primary screen, cell-based, HTS (AID 1508626;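 active means luciferase signal above three times the same-plate solvent-only control wells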;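 further: luciferase driven by Gal4-ERK5 fusion binding five Gal4 sites before minimal TATA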); conditions: HeLa Gal4-ERK5 transactivation, 18 h, at 5 µM, stronger effect = higher value
# Mitogen-activated protein kinase 7 (Homo sapiens), sequence (Q13164 whole entry, looked up, the tested form may be a part): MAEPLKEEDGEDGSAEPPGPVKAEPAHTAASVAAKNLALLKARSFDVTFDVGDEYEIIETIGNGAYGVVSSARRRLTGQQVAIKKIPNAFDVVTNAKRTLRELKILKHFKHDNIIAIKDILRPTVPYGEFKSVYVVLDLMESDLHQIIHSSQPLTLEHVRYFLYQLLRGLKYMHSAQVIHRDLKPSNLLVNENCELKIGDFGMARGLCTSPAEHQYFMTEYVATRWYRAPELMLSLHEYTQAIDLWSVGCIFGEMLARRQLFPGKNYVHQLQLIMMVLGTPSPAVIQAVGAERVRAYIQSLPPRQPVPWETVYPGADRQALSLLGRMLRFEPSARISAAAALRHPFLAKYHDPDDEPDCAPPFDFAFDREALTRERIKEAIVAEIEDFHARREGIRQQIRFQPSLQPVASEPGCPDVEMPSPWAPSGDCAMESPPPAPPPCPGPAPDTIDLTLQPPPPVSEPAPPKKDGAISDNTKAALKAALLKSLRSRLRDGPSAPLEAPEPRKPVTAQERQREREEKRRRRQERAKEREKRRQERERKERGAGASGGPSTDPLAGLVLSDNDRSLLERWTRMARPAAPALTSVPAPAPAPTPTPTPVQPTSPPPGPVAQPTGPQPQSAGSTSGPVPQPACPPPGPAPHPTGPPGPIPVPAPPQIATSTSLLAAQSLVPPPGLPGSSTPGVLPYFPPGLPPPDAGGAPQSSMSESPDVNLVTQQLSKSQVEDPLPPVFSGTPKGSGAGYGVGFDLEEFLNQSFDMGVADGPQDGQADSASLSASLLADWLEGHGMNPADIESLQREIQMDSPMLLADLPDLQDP
# [11] = liver-stage malaria parasite growth inhibition, primary screen, cell-based, HepG2, luciferase luminescence, HepG2 viability (AID 624349; in the data active means parasite load remaining mostly below about 12%, no sharp cut-off; inactive means mostly above about 10%;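 further: 100% = mean of DMSO negative control wells on the same plate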); conditions: P. berghei liver stage in HepG2, luciferase luminescence, concentration not given here; parasite load remaining: stronger effect = lower value; viability: measured here: HepG2 viability without parasites
# [12] = sensitizers of A549 cells to miR-34 induction, primary screen, imaging, A549 dox-inducible miR-34, nuclei and caspase counts (AID 1347080;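 active means compounds whose cell count with miR-34 switched on is under 0.7 times the count with it off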); conditions: A549 miR-34 inducible, Hoechst nuclei count, 48 h
# [13] = measured here: epithelial PC-3E GFP cell survival
# [14] = measured here: mesenchymal TEM4-18 mCherry cell survival
# [15] = MELAS cybrid survival, CellTiter-Glo 48 h, stronger effect = higher value
# [16] = Rieske KO mouse fibroblast survival, CellTiter-Glo 72 h
# [17] = measured here: relative caspase fold change +Dox/-Dox
# [18] = measured here: total cells with miR-34 induction, stronger effect = lower value
# [19] = measured here: total cells without miR-34 induction
smiles,measurement,setting,value
C[C@@H]1CC[C@@]2(OC1)O[C@H]1[C@@H](O)[C@H]3[C@@H]4CC[C@H]5C[C@@H](O[C@@H]6O[C@H](CO)[C@H](O[C@@H]7O[C@H](CO)C(O)[C@H](O[C@@H]8OC[C@@H](O)[C@H](O)[C@H]8O)[C@H]7O[C@@H]7O[C@H](CO)[C@H](O)[C@H](O[C@@H]8O[C@H](CO)[C@@H](O)[C@H](O)[C@H]8O)[C@H]7O)[C@H](O)[C@H]6O)[C@H](O)C[C@]5(C)[C@H]4CC[C@]3(C)[C@H]1[C@@H]2C (stereo not given in full),inhibition,[1],-7.91% (inactive)
CC[C@@H]1C(=O)OC[C@@H]1Cc1cncn1C,inhibition,[2],5.24%
same,score,[3],1.3
same,cytochrome c release ratio,[4],1.64
same,survival,[5],5.75 (inactive)
same,inhibition,[1],-6.49% (inactive)
same,red/green cell ratio (normalised),"[6]; counts scaled to control wells, 1 = unselective",1.18 (inactive)
same,normalised cell number,[6]; [13],0.97
same,normalised cell number,[6]; [14],1.14
same,activity remaining,[7],115% (inactive)
same,z-score,[8]; [15],0.213 (inactive)
same,z-score,[8]; [16],-0.117
same,remaining NAD,[9],10 nM (inactive)
same,luciferase signal,[10],44 AU (inactive)
NCC(=O)c1ccccc1,inhibition,[1],-6.79% (inactive)
same,red/green cell ratio (normalised),[6],0.98 (inactive)
same,normalised cell number,[6]; [13],1.03
same,normalised cell number,[6]; [14],1.02
same,activity remaining,[7],114% (inactive)
same,luciferase signal,[10],56 AU (inactive)
CNC(C)C(O)c1ccccc1 (stereo not given),inhibition,[2],28.1% and 10.2%
same,score,[3],0.95 and 1.05
same,cytochrome c release ratio,[4],1.45 and 0.98
same,parasite load remaining,[11],90.9% (inactive) and 53.2% (inactive)
same,viability,[11],77.9% and 114%
same,inhibition,[1],-20.1% (inactive)
same,red/green cell ratio (normalised),[6],0.97 (inactive)
same,normalised cell number,[6]; [13],1.05
same,normalised cell number,[6]; [14],1.03
same,activity remaining,[7],81.5% (inactive)
same,fold change,[12]; stronger effect = lower value,0.894 (inactive)
same,fold change,[12]; [17],2.97
same,cell count,[12]; [18],10800
same,cell count,[12]; [19],12100
same,remaining NAD,[9],10 nM (inactive)
same,luciferase signal,[10],24 AU (inactive)
CCCCCCCCCCCCCCCC[n+]1ccccc1,inhibition,[2],55.6%
same,score,[3],-0.08
same,cytochrome c release ratio,[4],3.74
same,parasite load remaining,[11],-0.13% (inactive) and -0.08% (inactive)
same,viability,[11],14.3% and 4.9%
same,inhibition,[1],10.7% (inactive)
same,red/green cell ratio (normalised),[6],0.76 (inactive)
same,normalised cell number,[6]; [13],0.52
same,normalised cell number,[6]; [14],0.4
same,activity remaining,[7],111% (inactive)
same,fold change,[12]; stronger effect = lower value,0.867 (inactive) and 0.767 (inactive)
same,fold change,[12]; [17],1.06 and 4.42
same,cell count,[12]; [18],1850 and 1610
same,cell count,[12]; [19],2130 and 2090
same,z-score,[8]; [15],-0.367 (inactive)
same,z-score,[8]; [16],-0.303
same,remaining NAD,[9],10 nM (inactive)
same,luciferase signal,[10],96 AU (inactive)
N[C@H](CO)Cc1ccccc1,inhibition,[1],1.18% (inactive)
same,red/green cell ratio (normalised),[6],1 (inactive)
same,normalised cell number,[6]; [13],1.16
same,normalised cell number,[6]; [14],1.17
same,activity remaining,[7],102% (inactive)
COc1cc2c(cc1OC)C(C)NCC2 (stereo not given),survival,[5],7.17 (inactive)
same,parasite load remaining,[11],65.2% (inactive) and 87.3% (inactive)
same,viability,[11],106% and 76.1%
same,inhibition,[1],-13.1% (inactive)
same,red/green cell ratio (normalised),[6],1.03 (inactive)
same,normalised cell number,[6]; [13],0.91
same,normalised cell number,[6]; [14],0.94
same,activity remaining,[7],101% (inactive)
same,fold change,[12]; stronger effect = lower value,0.83 (inactive)
same,fold change,[12]; [17],1.56
same,cell count,[12]; [18],9140
same,cell count,[12]; [19],11000
same,luciferase signal,[10],36 AU (inactive)
O=[N+]([O-])c1cc([As](=O)(O)O)ccc1O,inhibition,[2],4.6%
same,score,[3],1.17
same,cytochrome c release ratio,[4],1.09
same,survival,[5],4.83 (inactive)
same,parasite load remaining,[11],90.8% (inactive) and -0.22% (active) and 33.7% (inactive)
same,viability,[11],83.9% and 75.8% and 93.4%
same,inhibition,[1],11.3% (inactive)
same,red/green cell ratio (normalised),[6],1.34 (inactive)
same,normalised cell number,[6]; [13],0.89
same,normalised cell number,[6]; [14],1.19
same,activity remaining,[7],112% (inactive)
same,fold change,[12]; stronger effect = lower value,0.929 (inactive) and 0.938 (inactive)
same,fold change,[12]; [17],0.651 and 3.1
same,cell count,[12]; [18],8580 and 11200
same,cell count,[12]; [19],9240 and 11900
same,remaining NAD,[9],10 nM (inactive)
same,luciferase signal,[10],44 AU (inactive)
COC(=O)[C@]1(C)CC[C@]2(C)CC[C@]3(C)C4=CC=C5C(=CC(=O)C(O)=C5C)[C@]4(C)CC[C@@]3(C)[C@@H]2C1,inhibition,[1],9.49% (inactive)
same,red/green cell ratio (normalised),[6],0.14 (inactive)
same,normalised cell number,[6]; [13],0.01
same,normalised cell number,[6]; [14],0
same,activity remaining,[7],87.2% (inactive)
same,luciferase signal,[10],152 AU (inactive)
CC(N)Cc1ccc(O)cc1 (stereo not given),inhibition,[1],-0.0931% (inactive)
same,red/green cell ratio (normalised),[6],0.93 (inactive)
same,normalised cell number,[6]; [13],1.27
same,normalised cell number,[6]; [14],1.19
same,activity remaining,[7],111% (inactive)
same,remaining NAD,[9],10 nM (inactive)
CN(C)[C@@H]1C(=O)C(C(N)=O)=C(O)[C@@]2(O)C(=O)C3=C(O)c4c(O)ccc(Cl)c4[C@@](C)(O)[C@H]3C[C@@H]12,inhibition,[2],15.6%
same,score,[3],0.9
same,cytochrome c release ratio,[4],0.82
same,survival,[5],14.3 (inactive)
same,parasite load remaining,[11],104% (inactive) and 84.9% (inactive) and 79.4% (inactive)
same,viability,[11],73.9% and 86% and 80%
same,inhibition,[1],-12.1% (inactive)
same,red/green cell ratio (normalised),[6],0.9 (inactive) and 1.54 (inactive)
same,normalised cell number,[6]; [13],1.16 and 0.93
same,normalised cell number,[6]; [14],1.04 and 1.43
same,activity remaining,[7],117% (inactive)
same,fold change,"[12]; stronger effect = lower value, cell number ratio, induced over uninduced",0.926 (inactive)
same,fold change,[12]; [17],2.73
same,cell count,[12]; [18],9350
same,cell count,[12]; [19],10100
same,z-score,[8]; [15],-3.64 (inactive)
same,z-score,[8]; [16],-1.98
same,remaining NAD,[9],10 nM (inactive)
same,luciferase signal,[10],60 AU (inactive)
